Measured values reported in PubChem BioAssay (EPA / NIEHS).
Inconclusive results are not listed. The source made the active and inactive calls. The calls were made as follows: active = hit-call score of the fitted dose curve at least 0.9, where 1 is the maximum; inconclusive = response in the unintended direction; inactive = score below 0.9.

How the values were obtained:
[1] = target: human Adrenergic, Alpha 2A Receptor (Adra2A), ADRA2A (gene 150) (UniProt P08913); assay: NVS_GPCR_hAdra2A: NovaScreen (NVS) G Protein-Coupled Receptor Assay for human Adrenergic, Alpha 2A Receptor (Adra2A) (AID 2283257)
Chain of human Adrenergic, Alpha 2A Receptor (Adra2A), ADRA2A (gene 150) (P08913 whole entry, looked up): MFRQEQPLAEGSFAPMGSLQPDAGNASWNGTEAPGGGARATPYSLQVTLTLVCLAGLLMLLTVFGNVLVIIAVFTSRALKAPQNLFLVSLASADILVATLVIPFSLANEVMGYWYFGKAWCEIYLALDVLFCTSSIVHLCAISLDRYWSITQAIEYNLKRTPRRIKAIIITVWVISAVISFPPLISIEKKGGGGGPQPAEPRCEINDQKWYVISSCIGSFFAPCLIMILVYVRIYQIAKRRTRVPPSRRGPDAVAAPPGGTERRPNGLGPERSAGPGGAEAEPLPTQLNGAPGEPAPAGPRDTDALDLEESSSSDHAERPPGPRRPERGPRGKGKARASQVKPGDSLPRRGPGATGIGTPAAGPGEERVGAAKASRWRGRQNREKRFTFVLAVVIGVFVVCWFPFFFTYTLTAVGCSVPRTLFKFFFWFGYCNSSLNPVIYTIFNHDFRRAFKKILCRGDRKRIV
Summary of the method: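 Radioligand filter-binding was run on HT29-derived membranes, cell-free, read by scintillation counting 1 h after dosing. Primary screening was in duplicate at 25 uM, with concentration series in follow-up. Loss of signal versus DMSO indicates displacement.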

[2] = target: human Adrenergic, Beta 1 Receptor (Adrb1), ADRB1 (gene 153) (UniProt P08588); assay: NVS_GPCR_hAdrb1: NovaScreen (NVS) G Protein-Coupled Receptor Assay for human Adrenergic, Beta 1 Receptor (Adrb1) (AID 2283258)
Chain of human Adrenergic, Beta 1 Receptor (Adrb1), ADRB1 (gene 153) (P08588 whole entry, looked up): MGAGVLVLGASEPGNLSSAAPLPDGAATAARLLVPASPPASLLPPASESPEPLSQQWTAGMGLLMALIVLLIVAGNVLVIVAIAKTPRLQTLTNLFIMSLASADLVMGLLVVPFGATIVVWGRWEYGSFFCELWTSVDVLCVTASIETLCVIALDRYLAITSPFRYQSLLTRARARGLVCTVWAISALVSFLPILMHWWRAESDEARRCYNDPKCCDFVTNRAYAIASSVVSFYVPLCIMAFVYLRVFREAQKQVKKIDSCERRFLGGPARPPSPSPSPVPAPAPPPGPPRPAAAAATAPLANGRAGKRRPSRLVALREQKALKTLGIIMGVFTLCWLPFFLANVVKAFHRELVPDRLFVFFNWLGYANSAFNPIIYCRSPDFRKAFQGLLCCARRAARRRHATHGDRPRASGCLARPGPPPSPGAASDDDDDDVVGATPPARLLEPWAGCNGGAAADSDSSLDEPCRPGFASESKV
Summary of the method: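 Cell-free radioligand displacement on receptor from human neuroepithelioma cells; 2 h after dosing, filter-based scintillation counting. Primary screen in duplicate at 25 uM, actives retested in concentration series; loss of signal vs DMSO baseline.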

[3] = target: Beta-2 adrenergic receptor (Homo sapiens) (UniProt P07550); assay: NVS_GPCR_hAdrb2: NovaScreen (NVS) G Protein-Coupled Receptor Assay for human Adrenergic, Beta 2 Receptor (Adrb2) (AID 2283261)
Chain of Beta-2 adrenergic receptor (Homo sapiens) (P07550 whole entry, looked up): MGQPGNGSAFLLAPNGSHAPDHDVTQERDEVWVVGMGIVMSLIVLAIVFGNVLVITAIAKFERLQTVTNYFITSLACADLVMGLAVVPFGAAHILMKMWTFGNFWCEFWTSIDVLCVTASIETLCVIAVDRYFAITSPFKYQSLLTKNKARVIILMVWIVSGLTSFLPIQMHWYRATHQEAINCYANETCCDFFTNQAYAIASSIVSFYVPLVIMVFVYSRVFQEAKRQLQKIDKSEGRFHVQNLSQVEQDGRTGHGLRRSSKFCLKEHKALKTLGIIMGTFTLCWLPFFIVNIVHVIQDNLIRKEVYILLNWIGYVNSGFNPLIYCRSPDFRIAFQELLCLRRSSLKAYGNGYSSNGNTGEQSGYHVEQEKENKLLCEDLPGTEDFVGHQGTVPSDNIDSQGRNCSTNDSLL
Summary of the method: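 Filter-based radioligand binding using receptor prepared from CHO cells, 1 h incubation, scintillation counting. Primary screen in duplicate at 25 uM, actives retested in concentration series; loss of binding relative to DMSO.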

[4] = target: human Dopamine Receptor D4.4 (DRD4.4), DRD4 (gene 1815) (UniProt P21917); assay: NVS_GPCR_hDRD4.4: NovaScreen (NVS) G Protein-Coupled Receptor Assay for human Dopamine Receptor D4.4 (DRD4.4) (AID 2283264)
Chain of human Dopamine Receptor D4.4 (DRD4.4), DRD4 (gene 1815) (P21917 whole entry, looked up): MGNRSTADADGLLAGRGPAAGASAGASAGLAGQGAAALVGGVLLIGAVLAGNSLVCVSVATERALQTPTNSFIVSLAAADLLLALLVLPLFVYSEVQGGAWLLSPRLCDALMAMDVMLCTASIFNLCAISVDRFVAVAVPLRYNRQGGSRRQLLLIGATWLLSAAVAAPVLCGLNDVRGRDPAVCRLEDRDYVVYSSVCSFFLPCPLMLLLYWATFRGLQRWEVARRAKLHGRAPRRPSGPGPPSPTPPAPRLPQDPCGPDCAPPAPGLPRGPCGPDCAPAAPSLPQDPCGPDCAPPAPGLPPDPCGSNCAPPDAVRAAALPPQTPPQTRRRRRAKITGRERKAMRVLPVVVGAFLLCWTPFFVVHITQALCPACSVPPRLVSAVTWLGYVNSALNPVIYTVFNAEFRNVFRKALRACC
Summary of the method: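 Radioligand displacement on human DRD4.4 from CHO-derived membranes, 1 hour incubation, bound counts read by filtration and scintillation. Primary screen in duplicate at 25 uM; actives followed up in concentration series.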

[5] = target: human Adrenergic, Beta 3 Receptor (Adrb3), ADRB3 (gene 155) (UniProt P13945); assay: NVS_GPCR_hAdrb3: NovaScreen (NVS) G Protein-Coupled Receptor Assay for human Adrenergic, Beta 3 Receptor (Adrb3) (AID 2283262)
Chain of human Adrenergic, Beta 3 Receptor (Adrb3), ADRB3 (gene 155) (P13945 whole entry, looked up): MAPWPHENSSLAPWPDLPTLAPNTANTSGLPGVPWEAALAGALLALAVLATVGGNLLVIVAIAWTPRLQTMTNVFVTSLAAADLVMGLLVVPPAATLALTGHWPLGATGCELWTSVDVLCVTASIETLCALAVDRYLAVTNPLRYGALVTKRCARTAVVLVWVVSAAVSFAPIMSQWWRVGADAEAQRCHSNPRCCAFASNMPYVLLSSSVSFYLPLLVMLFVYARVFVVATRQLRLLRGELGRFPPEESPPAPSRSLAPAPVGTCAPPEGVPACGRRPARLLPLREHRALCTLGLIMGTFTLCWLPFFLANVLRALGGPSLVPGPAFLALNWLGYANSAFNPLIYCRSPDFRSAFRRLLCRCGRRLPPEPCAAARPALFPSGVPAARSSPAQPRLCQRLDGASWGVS
Method: NVS_GPCR_hAdrb3 is a biochemical, single-readout assay that uses extracted gene-proteins from SK-N-MC pretreated with isoproteronol and 8-bromo-cAMP in a cell-free assay. Measurements were taken 1 hour after chemical dosing in a 48-well plate.NVS_GPCR_hAdrb3 is one of one assay component(s) measured or calculated from the NVS_GPCR_hAdrb3 assay. It is designed to make measurements of radioligand binding, a form of binding reporter, as detected with scintillation counting signals by Filter-based radiodetection technology.Data from the assay component NVS_GPCR_hAdrb3 was analyzed into 1 assay endpoint. This assay endpoint, NVS_GPCR_hAdrb3, was analyzed in the positive analysis fitting direction relative to DMSO as the negative control and baseline of activity. Using a type of binding reporter, loss-of-signal activity can be used to understand changes in the binding as they relate to the gene ADRB3. Furthermore, this assay endpoint can be referred to as a primary readout, because the performed assay has only produced 1 assay endpoint. To generalize the intended target to other relatable targets, this assay endpoint is annotated to the gpcr intended target family, where the subfamily is rhodopsin-like receptor. […]

[6] = target: human Histamine 1 Receptor (H1), HRH1 (gene 3269) (UniProt P35367); assay: NVS_GPCR_hH1: NovaScreen (NVS) G Protein-Coupled Receptor Assay for human Histamine 1 Receptor (H1) (AID 2283268)
Chain of human Histamine 1 Receptor (H1), HRH1 (gene 3269) (P35367 whole entry, looked up): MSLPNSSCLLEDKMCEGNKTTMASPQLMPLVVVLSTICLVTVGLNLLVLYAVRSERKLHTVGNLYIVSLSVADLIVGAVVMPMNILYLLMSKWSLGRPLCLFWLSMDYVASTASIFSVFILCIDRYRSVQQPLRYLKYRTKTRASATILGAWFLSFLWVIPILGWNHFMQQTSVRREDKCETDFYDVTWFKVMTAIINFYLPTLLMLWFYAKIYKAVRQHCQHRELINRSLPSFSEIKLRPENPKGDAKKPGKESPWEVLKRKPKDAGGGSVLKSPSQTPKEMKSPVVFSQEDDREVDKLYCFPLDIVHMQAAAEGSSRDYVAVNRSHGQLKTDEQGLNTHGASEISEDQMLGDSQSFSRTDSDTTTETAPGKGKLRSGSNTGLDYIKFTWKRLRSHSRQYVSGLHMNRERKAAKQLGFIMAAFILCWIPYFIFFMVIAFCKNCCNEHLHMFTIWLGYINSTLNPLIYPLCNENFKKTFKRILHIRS
Summary of the method: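 Cell-free radioligand displacement at human H1 receptor, 1 h, filter scintillation counting; primary screen 25 uM in duplicate, hits in concentration series; loss of binding fitted vs DMSO.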

[7] = target: human Endothelin Receptor Type B (ETB), EDNRB (gene 1910) (UniProt P24530); assay: NVS_GPCR_hETB: NovaScreen (NVS) G Protein-Coupled Receptor Assay for human Endothelin Receptor Type B (ETB) (AID 2283267)
Chain of human Endothelin Receptor Type B (ETB), EDNRB (gene 1910) (P24530 whole entry, looked up): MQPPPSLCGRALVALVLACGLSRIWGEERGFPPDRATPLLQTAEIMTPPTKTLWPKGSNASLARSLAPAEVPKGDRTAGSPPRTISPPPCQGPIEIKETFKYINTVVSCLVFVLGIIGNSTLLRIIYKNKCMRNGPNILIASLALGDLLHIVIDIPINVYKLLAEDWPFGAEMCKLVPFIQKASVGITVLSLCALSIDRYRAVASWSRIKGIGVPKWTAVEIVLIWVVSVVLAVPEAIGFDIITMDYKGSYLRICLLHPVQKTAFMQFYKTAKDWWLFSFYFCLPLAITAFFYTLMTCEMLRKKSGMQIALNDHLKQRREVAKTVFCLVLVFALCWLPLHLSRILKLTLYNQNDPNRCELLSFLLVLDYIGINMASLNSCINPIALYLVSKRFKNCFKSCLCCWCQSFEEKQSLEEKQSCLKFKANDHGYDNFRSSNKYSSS
Summary of the method: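 Human astrocytoma cell membranes; radioligand competitive binding read by filter scintillation counting 4 hours after dosing. Single-concentration duplicate screen at 25 uM, then singleton concentration-response up to 50 uM; loss of signal versus DMSO.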

[8] = target: human Leukotriene B4 Receptor 1 (LTB4-BLT1), LTB4R (gene 1241) (UniProt Q15722); assay: NVS_GPCR_hLTB4_BLT1: NovaScreen (NVS) G Protein-Coupled Receptor Assay for human Leukotriene B4 Receptor 1 (LTB4-BLT1) (AID 2283271)
Chain of human Leukotriene B4 Receptor 1 (LTB4-BLT1), LTB4R (gene 1241) (Q15722 whole entry, looked up): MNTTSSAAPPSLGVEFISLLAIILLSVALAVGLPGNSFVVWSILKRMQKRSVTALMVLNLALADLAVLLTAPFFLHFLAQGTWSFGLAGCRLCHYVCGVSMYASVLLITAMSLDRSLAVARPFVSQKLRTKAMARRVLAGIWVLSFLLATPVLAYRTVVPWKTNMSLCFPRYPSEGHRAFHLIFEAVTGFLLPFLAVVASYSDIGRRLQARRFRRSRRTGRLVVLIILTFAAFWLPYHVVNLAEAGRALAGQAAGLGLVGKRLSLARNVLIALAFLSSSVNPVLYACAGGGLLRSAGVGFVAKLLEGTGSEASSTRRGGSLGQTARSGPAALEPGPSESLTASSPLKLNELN
Summary of the method: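 Radioligand displacement binding on receptor extracted from human neutrophils, cell-free, 1 h after dosing; filter-based scintillation counting. Primary screen in duplicate at 25 uM, actives retested in concentration-response up to 50 uM; loss of signal versus DMSO.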

SMILES: CC[C@H](C)[C@H]1O[C@]2(C=C[C@@H]1C)C[C@@H]1C[C@@H](C/C=C(\C)[C@@H](O[C@H]3C[C@H](OC)[C@@H](O[C@H]4C[C@H](OC)[C@@H](NC)[C@H](C)O4)[C@H](C)O3)[C@@H](C)/C=C/C=C3\CO[C@@H]4[C@H](O)C(C)=C[C@@H](C(=O)O1)[C@]34O)O2
- AC50 [1]: 26.8 µM (active)
- AC50 [2]: 9.83 µM (active)
- AC50 [3]: 18.1 µM (active)
- AC50 [4]: 16.2 µM (active)

SMILES: CCOP(=S)(OCC)Oc1ccc2c(C)c(Cl)c(=O)oc2c1
- outcome [1]: inactive

SMILES: CCOP(=O)(SC(C)CC)N1CCSC1=O (stereo not drawn)
- outcome [5]: inactive
- outcome [6]: inactive

SMILES: CON=C(C(=O)OC)c1ccccc1CON=C(C)c1cccc(C(F)(F)F)c1
- outcome [5]: inactive

SMILES: Cc1cc(C2CC2)nc(Nc2ccccc2)n1
- AC50 [4]: 12.3 µM (active)

SMILES: CNC(=O)Oc1cccc2c1OC(C)(C)O2
- outcome [7]: inactive

SMILES: CN(C)C(=O)Nc1cccc(C(F)(F)F)c1
- outcome [6]: inactive

SMILES: COc1ccc(C(=CC(=O)N2CCOCC2)c2ccc(Cl)cc2)cc1OC
- outcome [8]: inactive

SMILES: COc1cc(OC)nc(Sc2cccc(Cl)c2C(=O)O)n1
- outcome [8]: inactive
